# Test results published in PubChem BioAssay AID463195 (Sanford-Burnham Center for Chemical Genomics, 2010).
# Screen size: about 330,000 compounds; about 4,600 (1.4%) were called active. This is one part of a sample in which actives are shown more often than they occur. A number with no mark means an inactive call.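 How the source made its calls: active means inhibition of 40% or more at the single tested concentration; inactive means the rest.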
# Assay: wild-type TIM10 yeast growth inhibition – luminescence, uHTS, counter-screen for tim10-1 yeast inhibitor project, primary screen (AID 463195);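 further: wild-type TIM10 isogenic control strain grown at permissive 25 °C; 0% = DMSO yeast wells and 100% = minimal medium wells without yeast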
# Settings: S. cerevisiae TIM10 strain growth, BacTiter-Glo luminescence, 24 h; at 10 µM; active compounds read high
row,SMILES,inhibition
1,COc1ccccc1N1CCN(C(=O)C2Cc3ccccc3CN2C(=O)c2ccco2)CC1 (configuration not stated),22%
2,Cc1ccsc1C(=O)N[C@@H](C)c1nnc2ccccn12,0.47%
3,C/C(CC1CC(C)(C)OC1=O)=N/Nc1nc(-c2ccccc2)cs1 (configuration not stated),17.6%
4,Cc1nn(C(=O)c2ccoc2C)c(N)c1-c1ccccc1,-12.3%
5,COCCNC(=O)C(OC(=O)c1cccs1)c1ccc(F)cc1 (configuration not stated),10.9%
6,CN(C(=O)c1ccccn1)c1nnc(-c2ccccn2)s1,1.41%
7,C=CC[C@H](CC(=O)OC(C)(C)C)C(=O)OC[C@H]1CCCN1C(=O)[C@H](CC=C)CC(=O)N(CCO)Cc1ccccc1,4.94%
8,COc1ccc(NC(=O)C/C(C)=N/NC(=O)c2cnccn2)cc1Cl,3.17%
9,C#CCOCCOCCOCCNc1nc(N2CCN(C(=O)[C@H](CCC(=O)O)n3cc(C(N)CO)nn3)CC2)nc(N2CCN(C(=O)[C@H](CCCCN)n3cc(C(N)CC(C)C)nn3)CC2)n1 (some centres not stated),-1.57%
10,O=C(Nc1ccc(-c2csc(Nc3cccc(C(F)(F)F)c3)n2)cc1)c1cccc(C(F)(F)F)c1,14.2%
11,CCOc1ccc(N(CC(=O)NCC2CCCO2)S(=O)(=O)c2ccc(C)cc2)cc1 (configuration not stated),16.8%
12,Cc1nnc(-c2ccc(Oc3ccc(C)c(C)c3)c([N+](=O)[O-])c2)o1,17.1%
13,COc1ccc(C(=O)Nc2cc(C)c(NC(=O)c3ccccc3OC)cn2)cc1,14.6%
14,COc1ccc(/C=N/Nc2ccccc2C(=O)O)cc1,13.9%
15,COc1ccc(/C(N)=N/OC(=O)CCCc2ccccc2)cc1,48.1% (active)
16,O=C(/C=C/c1ccc(N2CCOCC2)cc1)c1ccccc1,39.5%
17,O=C(OCCO)c1cc(Cl)c(C(=O)OCCO)cc1Cl,-2.48%
18,O=c1oc(-c2ccccc2NS(=O)(=O)c2ccc(Cl)cc2)nc2ccccc12,59.4% (active)
19,Cc1ccc2nc(N(CCN(C)C)C(=O)C3=COCCO3)sc2c1,53.1% (active)
20,CCOC(=O)C1(C)NC(c2ccco2)C2C(=O)N(c3ccccc3)C(=O)C21 (configuration not stated),-0.047%
21,Cc1cc(C(=O)CC#N)c(C)n1CC(F)(F)F,-1.63%
22,COc1ccc(/C(N)=N/OC(=O)Oc2ccccc2)cc1,2.38%
23,CSc1ccccc1NC(=O)COC(=O)CCCOc1ccc(C)cc1,-8.29%

row,SMILES,inhibition
1,O=C(COC(=O)c1ccc([N+](=O)[O-])cc1Cl)NC(=O)c1ccccc1,-3.01%
2,Cc1ccc(N2C(=O)c3ccccc3C2(O)c2ncc[nH]2)cc1 (configuration not stated),1.61%
3,COc1ccc(/C=C(\C#N)C(=O)OCC(=O)N(C)C2CCS(=O)(=O)C2)cc1 (configuration not stated),4.8%
4,Cc1ccc(SCCC(=O)Nc2cc(C)on2)cc1,4.66%
5,CN(c1cccc(NC(=O)c2ccc(CN3CCc4ccccc4C3)cc2)c1)S(C)(=O)=O,-4.01%
6,C[C@H]1CN([C@@H](C)CO)C(=O)Cc2cc(NS(C)(=O)=O)ccc2O[C@@H]1CN(C)CC1CC1,-6.97%
7,CN(Cc1nc(-c2cnccn2)no1)Cc1n[nH]c2c1CCCCC2,4.12%
8,CCN(CC)CCN(C(=O)c1ccc(N2C(=O)CCC2=O)cc1)c1nc2cc3c(cc2s1)OCO3,-10.9%
9,Cc1ccccc1OCC(=O)Nc1ccc2c(c1)ncn2C,2.51%
10,Cn1c2c(c(=O)n(C)c1=O)C(c1cccc([N+](=O)[O-])c1)Nc1ccccc1O2 (configuration not stated),-3.02%
11,COc1ccc(NC(=S)NCCN2CCC(C)CC2)cc1,4.83%
12,Cc1csc(NC(=S)Nc2cccc(Cl)c2)n1,45.7% (active)
13,Cc1cccc(OCC(=O)Nc2ccc(NC(=O)c3ccco3)c(C)c2)c1,-8.94%
14,O=C(CCC1CCCN(C(=O)c2ccc(F)c(F)c2)C1)N1CCN(c2ccccn2)CC1 (configuration not stated),13.4%
15,O=C(Nc1ccncc1)c1cc2ccccc2o1,-3.62%
16,COc1cc(Br)cc(/C=N/c2ncn[nH]2)c1O,48.7% (active)
17,O=C(N/N=C/c1c[nH]c2ccccc12)c1cc2ccccc2o1,49.3% (active)
18,O=C(ON=C1CCN(S(=O)(=O)c2ccccc2)CC1)c1ccc(Cl)cc1,48% (active)
19,Cc1cc(C)n(CC(O)CN(c2ccccc2)S(=O)(=O)c2ccc3ccccc3c2)n1 (configuration not stated),48% (active)
20,Cc1cc(C)n(C(=O)c2ccc(S(=O)(=O)N3CCCC3)cc2)n1,3.81%
21,CC1=NNC(=O)C1Cc1c(Cl)cccc1Cl (configuration not stated),13.4%
22,C=CS(=O)c1sc(Cl)c(N2CCOCC2)c1[N+](=O)[O-] (configuration not stated),67.8% (active)
23,COc1ccc(C(=O)COC(=O)c2ccc3ccccc3n2)cc1,37.3%

row,SMILES,inhibition
1,CCCCC1S/C(=N/N=C/c2cccs2)NC1=O (configuration not stated),5.03%
2,CCOc1ccccc1C1NC(=O)NC(C)=C1C(=O)OCc1ccco1 (configuration not stated),0.932%
3,Cc1ccc(S(=O)(=O)n2nc(OC(=O)C(C)(C)C)cc2N)cc1,17.1%
4,CCN(C[C@H]1N[C@@](CC)(C(=O)OC)[C@H]2C(=O)N(Cc3ccccc3)C(=O)[C@@H]12)S(=O)(=O)c1ccc(C(F)(F)F)cc1,12.3%
5,c1ccc(-c2nnc3n2NC(c2ccc4c(c2)OCO4)S3)cc1 (configuration not stated),57.8% (active)
6,Cc1csc(CN(C)C(=O)CC2C(=O)NCCN2CC(C)(C)C)n1 (configuration not stated),-12.9%
7,O=C(COC(=O)Cc1ccc([N+](=O)[O-])cc1)NC1CCCCCC1,11.9%
8,N#Cc1cccc(Nc2c3c(nc4ccccc24)CCCC3)c1,22.5%
9,O=C(Nc1cccc(-n2cnnn2)c1)c1cccnc1,5.34%
10,COc1cc([N+](=O)[O-])ccc1NC(=O)COC(=O)CCOc1ccc(C)cc1,49% (active)
11,COc1ccc(NC(=O)C2COc3ccccc3O2)cc1 (configuration not stated),-1.21%
12,N#CC1(C#N)C(C(=O)C23CC4CC(CC(C4)C2)C3)C12CCOCC2 (configuration not stated),44.3% (active)
13,O=C(COC(=O)c1cc([N+](=O)[O-])ccc1NCc1ccccc1)NC1CCCCC1,-9.16%
14,CN(C)C(=O)CCC(=O)N1CCCCC1C(=O)Nc1ccc(Oc2ccccc2F)cc1 (configuration not stated),3.39%
15,Cc1cc(NC(=O)CSc2ncc(C(F)(F)F)cc2Cl)no1,-8.23%
16,N/C(=N\OC(=O)N1c2ccccc2Sc2ccccc21)c1ccc(Br)cc1,-9.5%
17,O=C(CN1CCSCC1)N/N=C/c1ccc(F)cc1F,-5.91%
18,O=C(Nc1cccc(S(=O)(=O)N2CCCCC2)c1)c1cncc(Br)c1,8.29%
19,CCc1cccc(CC)c1NC(=S)NCc1ccc2[nH]c(C)cc2c1,54% (active)
20,C/C(=N\Nc1ccc([N+](=O)[O-])cc1)c1ccc(-n2nncc2C(C)(C)C)cc1,8.53%
21,CCOC(=O)C(=CNc1cccc(C)n1)C(=O)OCC,-4.77%
22,O=C1OCCN1C(=O)[C@H]1[C@H](c2ccccc2)C(c2ccc(F)cc2)=NN1c1ccccc1,13.6%
23,CCOC(=O)c1cn[nH]c1NC(=S)Nc1ccccc1,-4.24%

row,SMILES,inhibition
1,N/C(=N\OC(=O)CC1CCCCC1)c1ccccc1,38%
2,COc1cc(C(=O)NCC(=O)N2CC=C(c3ccccc3)CC2)cc(OC)c1OC,20.4%
3,COc1cc(NC(=O)c2cccs2)ccc1NC(=O)c1ccccc1Cl,40.9% (active)
4,CCC1CCC2(CC1)NC(=O)N(CC(=O)Nc1ccc(OC)cc1)C2=O (configuration not stated),-4.33%
5,CCN(CC(=O)Nc1ccc(OC)cc1)C(=O)CSCc1ccc(C)cc1,-9.01%
6,S=c1[nH]nc(CSCc2ccc(Cl)cc2Cl)n1-c1ccccc1,38.8%
7,COc1ccc(S(=O)(=O)N(C)C[C@H]2Oc3c(NC(=O)Nc4ccc5c(c4)OCO5)cccc3C(=O)N([C@H](C)CO)C[C@@H]2C)cc1,1.19%
8,CN(C(=O)CN(CCO)CC(=O)N(C)C(C)(C)Cc1ccccc1)C(C)(C)Cc1ccccc1,15.9%
9,COc1ccc(C/C(N)=N/OC(=O)c2ccco2)cc1OC,-7.79%
10,COc1ccccc1-n1ccnc(SCC(=O)NC2CCCCC2)c1=O,15.4%
11,COc1ccc(S(=O)(=O)N2CCN(C(C)C(=O)Nc3ccc(C(C)C)cc3)CC2)cc1 (configuration not stated),44.9% (active)
12,COC(=O)c1sccc1NS(=O)(=O)c1ccc(F)cc1F,48.3% (active)
13,Cc1cc(C)c(S(=O)(=O)c2ccccc2)c(OC(=O)c2c(F)cccc2Cl)n1,59.8% (active)
14,COC(=O)c1sccc1NC(=O)CSc1ccccc1NS(=O)(=O)c1cc(Cl)ccc1Cl,10%
15,Cc1cccc(N(CC(O)CN(C)C)S(=O)(=O)c2ccccc2)c1 (configuration not stated),0.713%
16,O=C(NC1CC1)C(Cc1ccccc1)NS(=O)(=O)c1ccccc1F (configuration not stated),-6.34%
17,N/C(=N\OC(=O)Cc1ccccc1[N+](=O)[O-])c1ccc(Br)cc1,57.9% (active)
18,COc1ccc2[nH]cc(/C=C(/C#N)S(=O)(=O)c3ccccc3)c2c1,54.5% (active)
19,COc1cc(NC(=O)c2ccc3c(c2)OCO3)ccc1NC(=O)c1cccs1,11%
20,CCN(CC(=O)Nc1ccc2c(c1)OCCO2)Cc1cc(=O)oc2cc(C)c(C)cc12,2.82%
21,CC(C)(C)C(=O)c1cnc(Nc2ccccc2)s1,45.4% (active)
22,COc1ccc(-c2cn3ccc(C)cc3n2)cc1,30.2%
23,CSC1=NCCN1C(=O)Cc1cccc2ccccc12,4.36%
